Here are results for 13 molecules from PubChem BioAssay (NCATS).

Common to all, as to assay: qHTS profiling for inhibitors of Plasmodium falciparum proliferation (AID 504749); also: nearly all actives have a fitted effect of over 60% in size
What all share (settings): P. falciparum in erythrocytes, SYBR Green DNA, 72 h; series mostly up to 28.7 µM
(Quantitative high-throughput screening tests each substance at several concentrations.)

One assay concerns CP265. An outline of the steps: (§1)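 Parasite proliferation within erythrocytes, 72 h exposure. Endpoint: SYBR Green I fluorescence after overnight lysis at room temperature. Controls: 0.29 uM artemisinin, DMSO.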
The next assay has as its system CP266. In outline:
as §1

In another assay the test system is CP268. In outline: as §1
Another assay deals with CP269. In outline:
as §1

Another assay has as its system CP286. In outline:
as §1

Another assay deals with CP291. An outline of the steps: as §1
Another assay concerns CP297. An outline of the steps:
as §1

The test system of a further assay is CP305. An outline of the steps:
as §1

A further assay deals with CP315. An outline of the steps:
as §1

For a further assay, the system named is CP325. An outline of the steps: as §1
Another assay concerns CP329. An outline of the steps:
as §1

The subject of the next assay is CP335. In outline:
as §1

In another assay the test system is DFO2036. An outline of the steps:
as §1

A further assay has as its system DIV14. An outline of the steps:
as §1

In a further assay the test system is DIV17. An outline of the steps: as §1
Another assay concerns DIV30. An outline of the steps: as §1
A further assay has as its system Dd2. An outline of the steps: as §1
The subject of a further assay is ECU. An outline of the steps: as §1
In a further assay the test system is FAB9. In outline:
as §1

For another assay, the system named is GB4. In outline:
as §1

Records with an inconclusive call do not appear. Calls of active or inactive are those of the source. Calls follow the shape of the dose curve; as a rule, active = well fitted inhibition curve with a large enough effect; inconclusive = small, poorly fitted or top-dose-only effect; inactive = flat fitted curve, though single readings scatter.
Potency is read from the fitted curve at half-maximal effect.

Consider `Cc1cc(C(C)(C)C)c(O)c(C)c1CC1=NCCN1`, for which the Potency entry in the assay with CP265, in the assay with CP266, in the assay with CP268, in the assay on CP269, in the assay on CP286 and in the assay on CP291 was “inactive” throughout. Further, the Potency entry in the assay on CP297, in the assay with CP305, with CP315, with CP325, with CP329 and with CP335 was “inactive” in each case. The Potency result in the assay on DFO2036, in the assay with DIV14, in the assay on DIV17, in the assay on DIV30, with Dd2 and with ECU was “inactive” in each case. Besides, the Potency result in the assay with FAB9 and in the assay on GB4 was “inactive” in each case.
`Clc1ccc2nsnc2c1NC1=NCCN1`: the Potency entry with CP265, with CP266, in the assay with CP268, with CP269, in the assay with CP286 and in the assay on CP291 was “inactive” each time. Further, the Potency entry in the assay with CP297, in the assay with CP305, with CP315, with CP325, in the assay with CP329 and in the assay on CP335 was “inactive” in each case. Moreover, the Potency result in the assay with DFO2036, in the assay with DIV14, in the assay with DIV17, in the assay on DIV30, in the assay with Dd2 and in the assay on ECU was “inactive” each time. Moreover, the Potency entry in the assay with FAB9 and in the assay on GB4 was “inactive” throughout.
In the case of `COc1ccccc1N1CCN(CC(O)COc2cccc3ccccc23)CC1` (configuration not stated), the Potency result with CP265, in the assay on CP266, in the assay on CP268, in the assay with CP269, with CP286 and in the assay on CP291 was “inactive” in each case. The Potency result with CP297, in the assay on CP305, in the assay on CP315, in the assay on CP325, in the assay with CP329 and in the assay on CP335 was “inactive” each time. In addition, the Potency result in the assay on DFO2036, in the assay with DIV30, in the assay on Dd2, in the assay on ECU and in the assay with FAB9 was “inactive” throughout.
On to `CN1C(C(=O)Nc2ccccn2)=C(O)c2ccccc2S1(=O)=O`, for which the Potency result with CP265, in the assay on CP266, in the assay on CP268, in the assay on CP269, in the assay with CP286 and in the assay with CP291 was “inactive” each time. Besides, the Potency entry with CP297, with CP305, in the assay with CP315, with CP325, in the assay with CP329 and with CP335 was “inactive” each time. Further, the Potency entry in the assay with DFO2036, in the assay with DIV14, in the assay with DIV17, in the assay on DIV30, with Dd2 and in the assay with ECU was “inactive” throughout. Also, the Potency result with FAB9 and in the assay with GB4 was “inactive” each time.
Turning to `CC(C)(Oc1ccc(C2CC2(Cl)Cl)cc1)C(=O)O` (configuration not stated), the Potency result in the assay on CP265, in the assay with CP266, in the assay with CP268, in the assay on CP269, with CP286 and in the assay on CP291 was “inactive” throughout. Also, the Potency result in the assay on CP297, in the assay with CP305, in the assay with CP315, in the assay on CP325, in the assay with CP329 and in the assay with CP335 was “inactive” throughout. For the same molecule, the Potency result with DFO2036, in the assay on DIV14, in the assay with DIV17, in the assay with DIV30, in the assay on Dd2 and in the assay on ECU was “inactive” throughout. In addition, the Potency result in the assay with FAB9 and in the assay with GB4 was “inactive” in each case.
For `CC(C)Cc1ccc(C(C)C(=O)O)cc1` (configuration not stated), the Potency entry in the assay on CP265, in the assay with CP266, in the assay on CP268, in the assay on CP269, with CP286 and with CP291 was “inactive” throughout. The Potency result in the assay on CP297, in the assay with CP305, in the assay with CP315, with CP325, with CP329 and in the assay with CP335 was “inactive” throughout. In addition, the Potency result with DFO2036, in the assay with DIV14, in the assay with DIV17, in the assay with DIV30, in the assay with Dd2 and with ECU was “inactive” throughout. Further, the Potency result with FAB9 and in the assay with GB4 was “inactive” throughout.
Regarding `CN1CCN2c3ccccc3Cc3ccccc3C2C1` (configuration not stated), the Potency entry with CP265, with CP266, in the assay on CP268, in the assay with CP269, with CP286 and in the assay on CP291 was “inactive” each time. Further, the Potency entry in the assay on CP297, with CP305, in the assay on CP315, with CP325, in the assay with CP329 and in the assay on CP335 was “inactive” each time. In addition, the Potency result in the assay on DFO2036, in the assay with DIV14, with DIV17, in the assay on DIV30, with Dd2 and in the assay on ECU was “inactive” in each case. Moreover, the Potency entry in the assay on FAB9 and in the assay on GB4 was “inactive” each time.
On to `CC(C)(C)C(=O)Oc1ccc(S(=O)(=O)Nc2ccccc2C(=O)NCC(=O)O)cc1`, for which the Potency entry with CP265, in the assay on CP266, in the assay with CP268, in the assay with CP269, with CP286 and in the assay with CP291 was “inactive” in each case. Also, the Potency result with CP297, in the assay with CP305, with CP315, in the assay with CP325, in the assay with CP329 and in the assay with CP335 was “inactive” in each case. The Potency entry in the assay with DFO2036, in the assay with DIV14, in the assay on DIV17, with DIV30, with Dd2 and with FAB9 was “inactive” throughout. The Potency entry with GB4 is “inactive”.
As for `N[C@@H](Cc1c[nH]c2ccc(O)cc12)C(=O)O`, the Potency entry with CP265, in the assay on CP266, with CP268, in the assay on CP269, with CP286 and in the assay on CP291 was “inactive” in each case. The Potency entry in the assay on CP297, in the assay on CP305, in the assay with CP315, in the assay with CP325, in the assay on CP329 and in the assay with CP335 was “inactive” in each case. The Potency result in the assay with DFO2036, in the assay with DIV14, in the assay with DIV17, with DIV30, in the assay on Dd2 and in the assay with ECU was “inactive” in each case. Also, the Potency result in the assay on FAB9 and with GB4 was “inactive” throughout.
As to `NC12CC3CC(CC(C3)C1)C2`, the Potency entry with CP265, in the assay on CP266, in the assay on CP268, in the assay with CP269, in the assay with CP286 and with CP291 was “inactive” throughout. Besides, the Potency entry in the assay on CP305, with CP315, in the assay on CP325, in the assay on CP329, in the assay with DFO2036 and in the assay with DIV14 was “inactive” throughout. Besides, the Potency entry in the assay on DIV17, in the assay on DIV30, in the assay on Dd2, in the assay on ECU and in the assay with FAB9 was “inactive” in each case.
On to `CC(CCc1ccc(O)cc1)NCCc1ccc(O)c(O)c1` (configuration not stated), for which the Potency result in the assay on CP265, with CP266, in the assay on CP268, in the assay with CP269, with CP286 and in the assay with CP291 was “inactive” throughout. Moreover, the Potency result in the assay with CP297, in the assay on CP305, in the assay with CP315, in the assay on CP325, in the assay with CP329 and in the assay with CP335 was “inactive” each time. The Potency result with DFO2036, in the assay on DIV14, in the assay with DIV17, with DIV30, with ECU and with FAB9 was “inactive” in each case. Also, the Potency result with GB4 is “inactive”.
Regarding `NC(=O)NO`, the Potency result in the assay with CP265, in the assay with CP266, in the assay on CP268, in the assay on CP269, with CP286 and in the assay with CP291 was “inactive” throughout. For the same molecule, the Potency result in the assay with CP297, in the assay on CP305, in the assay with CP315, in the assay on CP325, with CP329 and with CP335 was “inactive” throughout. Also, the Potency entry in the assay with DFO2036, in the assay on DIV17, with DIV30, in the assay with Dd2, with ECU and in the assay with FAB9 was “inactive” in each case. In addition, the Potency entry in the assay on GB4 was “inactive”.
On to `CC12CC3CC(C)(C1)CC(N)(C3)C2`, for which the Potency entry in the assay on CP265, in the assay with CP266, with CP268, in the assay on CP269, in the assay with CP286 and with CP291 was “inactive” throughout. In addition, the Potency entry in the assay with CP305, in the assay with CP315, in the assay with CP325, with CP329, with CP335 and with DFO2036 was “inactive” in each case. Moreover, the Potency result in the assay on DIV30, in the assay on ECU and in the assay on FAB9 was “inactive” throughout. Also, in the assay on Dd2, the Potency is 5.01 µM (active).
